# Assay outcomes as filed in PubChem.
# ALR inh – blocks human ALR sulfhydryl oxidase activity; inhibition, % (test concentration not listed); purified ALR, DTT oxidation, H2O2 HRP-luminol luminescence; AID 485317; P55789; actives 3.8% (n = 290,000);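 active means mean replicate inhibition above about 79%, with every replicate also reaching it, limit read from the data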
# A3A deaminase – human APOBEC3A DNA deaminase inhibition. P31941. recombinant A3A, FAM/TAMRA ssDNA deamination fluorescence. inhibition, % at 20 µM. actives 0.41% (n = 330,000). AID 493011;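 active means at least 40% inhibition at 20 µM here, with at most 30% in a related deaminase screen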;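 further: plate controls were A3A with DMSO for no effect and wells lacking A3A enzyme for full effect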
# Target sequence (P31941 whole entry, looked up): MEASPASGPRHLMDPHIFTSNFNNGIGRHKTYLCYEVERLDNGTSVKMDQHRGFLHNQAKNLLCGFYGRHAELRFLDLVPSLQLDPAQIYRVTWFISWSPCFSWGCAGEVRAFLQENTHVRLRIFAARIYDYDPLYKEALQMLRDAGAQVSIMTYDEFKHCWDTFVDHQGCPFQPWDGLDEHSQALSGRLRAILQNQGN
# A3G deaminase – blocks human APOBEC3G single-stranded DNA deamination; recombinant A3G, ssDNA deamination FAM/TAMRA fluorescence; inhibition, % at 20 µM; Q9HC16; actives 0.28% (n = 330,000);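 active means inhibition of at least 40% at 20 µM, with no more than 30% in the related APOBEC3A deaminase screen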;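 further: plate controls were DMSO wells with A3G for no effect and wells lacking A3G enzyme for full effect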
# rCAG binder – binds r(CAG) RNA repeats. actives 1.3% (n = 370,000). inhibition, % at 3 µM. r(CAG) RNA repeat, TO-PRO-1 dye displacement fluorescence. AID 651821;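 active means inhibition above the plate cutoff, the mean of all test compounds on that plate plus 3 SD, cut at about 35% in these data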;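 further: 0% = DMSO alone and 100% = 100 µM mitoxantrone as full dye displacement; higher means more dye released from RNA so lower well fluorescence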
# aDG glyco act – alpha-DG glycosylation activation. Pro5-aDG cells, alpha-DG glycosylation AlphaScreen (IIH6); 0% Pro5, 100% B10-LARGE cell signal. activation, % at 10 µM. actives 0.22% (n = 360,000). AID 624168;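 active means activation of at least 8% versus controls, or a plate z-score of at least 8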;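 further: Pro5 are CHO cells carrying HIG-tagged alpha-DG that lacks glycosylation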
# PHOSPHO1 block – inhibitors of human PHOSPHO1 phosphatase. recombinant PHOSPHO1, absorbance phosphatase assay. inhibition, % at 13.3 µM. actives 1.1% (n = 290,000); in the data active means inhibition above about 60%
# Target sequence (Q8TCT1 whole entry, looked up): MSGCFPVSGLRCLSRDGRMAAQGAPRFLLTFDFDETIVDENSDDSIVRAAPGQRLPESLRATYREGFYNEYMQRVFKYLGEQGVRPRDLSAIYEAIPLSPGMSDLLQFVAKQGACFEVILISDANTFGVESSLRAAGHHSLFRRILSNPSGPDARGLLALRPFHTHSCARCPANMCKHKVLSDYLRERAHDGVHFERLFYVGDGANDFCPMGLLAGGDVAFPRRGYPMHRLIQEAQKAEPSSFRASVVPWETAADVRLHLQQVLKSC
# Active calls of the source: *; . = no result given. Sampled rows, rich in hits. Any-hit rate of the full collection: about 5.4%.
SMILES,ALR inh,A3A deaminase,A3G deaminase,rCAG binder,aDG glyco act,PHOSPHO1 block
CN1OC[C@@H]2CN(S(=O)(=O)c3cccc(C(F)(F)F)c3)[C@H](c3ccc(N4CCCCC4)cc3)C[C@@H]21,.,.,.,0,0,.
CC(C)n1nnnc1C1(C)CCCCC(=O)N1Cc1cccc(C(F)(F)F)c1 (configuration not stated),.,.,.,1,.,.
O=C(C(=O)N1CCCN(Cc2ccc(F)cc2)CC1)c1ccccc1,.,.,.,-1,0,.
O=C(Nc1ccc(Br)cc1)c1cccc(S(=O)(=O)Nc2ccccn2)c1,-3,-3,-4,0,0,27
Cc1ccc(-c2nc(CS(=O)CC(=O)N3CCN(c4ccc(F)cc4)CC3)c(C)o2)cc1 (configuration not stated),99*,-7,-9,-5,0,37
O=C(O)CCN1C(=O)/C(=C\c2ccc(-c3nc4ccccc4s3)o2)SC1=S,98*,20,17,.,-1,94*
COc1ccc(N2CCN(CCNC(=O)Nc3ccc([N+](=O)[O-])cc3OC)CC2)cc1,89*,-1,-5,-2,0,20
CN(Cc1ccccc1)C(=C(Cl)Cl)C(=C1NCCN1)[N+](=O)[O-],-3,4,0,.,0,-2
CC(Sc1ccc(Br)cc1)C(N)=O (configuration not stated),.,102*,0,1,0,-15
O=[N+]([O-])c1ccccc1Oc1ccccc1Cl,-3,0,0,1,0,-12
O=C(CSCc1ccc(C(=O)O)cc1)Nc1ccc2ccccc2c1,99*,0,-5,3,0,2
Cc1ccc(-c2cnn(-c3ccccc3)c2N)cc1,1,-5,-9,4,0,28
COC(=O)Nc1cc(C)nc2ccccc12,-7,-1,-3,0,0,7
COC(=O)c1c(NS(C)(=O)=O)sc2c1CCCC2,65,1,-2,5,0,24
CCS(=O)(=O)Nc1ccc2c(c1)C(=O)N(C)[C@@H]1CC[C@H](CC(=O)NCCCN3CCOCC3)O[C@H]1CO2,.,.,.,1,.,.
CCOC(=O)c1c(S(=O)(=O)N2CCCC(C(=O)Nc3ccc(C)cn3)C2)c(C)n(C)c1C (configuration not stated),-3,0,-1,-4,2,64*
O=S1(=O)c2c(cccc2N2CCSCC2)Oc2ccccc2CN1Cc1cn(Cc2ccc(C(F)(F)F)cc2)nn1,.,.,.,8,.,.
Cc1cc(NC(=O)CSc2nnc(-c3ccc([N+](=O)[O-])cc3)o2)no1,-11,5,3,1,0,68*
Cc1oc(-c2ccccc2F)nc1CS(=O)CC(=O)NC1CC1 (configuration not stated),99*,-4,-2,3,0,29
Cc1cccc(NC(=S)N(Cc2ccc(Cl)cc2)Cc2ccc(C(=O)O)cc2)c1,18,-1,-6,27,0,-22
COc1ccc(-c2cnn3c4c(c(C)nc23)CCN4C(C)C)cc1OC,3,-2,-3,-5,0,62*
N#CC12C(=O)NC(=O)C1(C#N)C21CCCC1 (configuration not stated),.,.,.,1,0,.
O=C(O)c1cc(O)ccc1O,.,.,.,2,0,.
Nc1nc(N2CCN(c3ccc(F)cc3)CC2)n[nH]1,98*,-5,-2,2,0,33
CC(C)CN1CCN(C(=O)CCc2nnc(Cc3c[nH]c4ccccc34)o2)[C@@H](C)C1=O,-14,1,0,-1,0,66*
SMILES,ALR inh,A3A deaminase,A3G deaminase,rCAG binder,aDG glyco act,PHOSPHO1 block
Cc1ccc(S(=O)(=O)Nc2ccc(N=Nc3ccc(O)cc3)cc2)cc1,90*,-3,-5,29,0,-9
COc1ccc(-c2cc(CNc3nc4cc(-c5ccccc5C)sc4c(=O)n3C)on2)cc1,.,.,.,10,0,.
COc1ccc(CCC(=O)Nc2sccc2C#N)cc1,-9,-2,-3,1,.,6
CCOC(=O)CSC1=C(C#N)C(c2ccc(F)cc2)C(C(C)=O)=C(C)N1 (configuration not stated),20,1,-1,-3,0,79*
CC(C)CNc1c(N)c(=O)oc2ccccc12,99*,-6,-7,3,0,30
O=C(CN1CCN(c2ccccc2)CC1)N1CCc2ccccc21,71,-2,-6,1,0,20
Cc1nc(SCC(=O)c2ccc(F)cc2)n[nH]1,12,-4,24,6,0,95*
NNC(=O)c1csc(-c2ccc(C(F)(F)F)cc2Cl)n1,93*,1,-3,1,0,8
CCOc1cc(C2C3=C(CC(C)(C)CC3=O)OC3=C2C(=O)CC(C)(C)C3)cc([N+](=O)[O-])c1O,.,-3,-7,1,0,47
Cc1csc2ncc(C(=O)NCc3ccccc3Cl)c(=O)n12,1,3,5,2,0,-14
CC(C)C[C@@H]1COc2cc(Br)ccc2S(=O)(=O)N1Cc1cn(CCC2OCCO2)nn1,.,.,.,-3,.,.
COc1cc(-c2cc(OC)c3c(C)oc(C)c3c(=O)c2)ccc1O,91*,-3,-7,9,0,32
Cc1ccc(-c2cc(-c3ccccc3[N+](=O)[O-])[nH]n2)c(O)c1,90*,-1,-4,13,0,0
CN(C)c1ccc(CN(CC2CCCO2)C(=O)c2cccs2)cc1 (configuration not stated),92*,0,-2,-6,0,29
Cc1cccc(Cn2cc(COC(=O)N3CCOCC3)nn2)c1,.,.,.,3,.,.
CCc1cc(C(=O)c2ccc(OC)cc2)c(NC(=O)CC(C)(C)CC(=O)O)s1,81*,1,-1,25,0,41
COc1ccc(Cl)cc1C(=O)CSc1nc(N)cc(N)n1,94*,-2,-4,3,0,22
COc1cc(OC)cc(C(=O)NCc2n[nH]c(=S)n2-c2ccccc2OC)c1,63,-8,12,1,0,16
O=C(CSc1nc(NS(=O)(=O)c2ccccc2)cc(=O)[nH]1)Nc1ccc(Cl)cc1,.,.,.,11,0,14
O=C(NCc1ccccc1)c1nc[nH]c1C(=O)N1CCN(c2ccccc2)CC1,98*,-5,-11,-2,0,.
CN1CCN(c2ccc3c(c2)Oc2ccccc2CN(Cc2cn(Cc4ccc(F)cc4)nn2)S3(=O)=O)CC1,.,.,.,1,.,.
CCOc1cc(/C=N/NC(=O)C(=O)NC2CC2)cc(Br)c1O,3,4,-1,-1,0,9
Cc1cc(C)nc(SC(C(=O)O)c2ccccc2)n1 (configuration not stated),-4,-2,-8,-2,0,7
O=C(CNS(=O)(=O)c1cccs1)N1CCN(c2ncccn2)CC1,.,.,.,2,.,.
Cc1ccc(/C=N/NC(=O)CNC(=O)c2cccs2)cc1,1,-5,-2,3,0,66*
Cc1ccc2c(c1)c1nnc(SCC(=O)Nc3ccc(N(C)C)cc3)nc1n2CC(=O)O,100*,7,10,23,0,29
COC(=O)[C@]12C[C@H](CC(=O)NCCCCc3ccccc3)C(=O)N(Cc3cccc4ccccc34)C1=C[C@H](COCc1ccccc1)O[C@@H]2C,.,.,.,14,.,.
N=C1/C(=C/c2ccc(-c3cccc(C(=O)O)c3)o2)C(=O)N=C2SC=C(c3ccccc3)N12,4,27,30,81*,0,-66
